Experimental data: PubChem BioAssay AID1159580 (chemical genetic matrix, 2015)
Out of some 5,500 compounds screened, about 2,000 (36%) were called active. Another 18% or so got no clear call; they are omitted. Cut-off read from the data, not from the text of the source: active = normalized growth mostly below about 0.91 (no sharp cut-off); inconclusive = no clear call, values can overlap the other calls; inactive = mostly above about 0.92. Some of the results follow.

Experiment: chemical genetic growth profiling, strain panel (AID 1159580);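 note: tested at 20 µM; growth read once vehicle control cultures reached saturation at 30 °C; 1 = growth at the plate median or of vehicle wells; lower values mean less growth of the strain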
Conditions: growth OD

Measured: normalized growth

C=CCCCCCCCCCCCC(O)CC(O)COC(C)=O (stereo not drawn) (tested in a mixture with another compound)
active: S. cerevisiae deletion strains, locus YJL164C, strain tpk1, hits give low values 0.832 | S. cerevisiae deletion strains, locus YJL166W, strain qcr8, hits give low values 0.836 | S. cerevisiae deletion strains, locus YKL009W, strain mrt4, hits give low values 0.864 | S. cerevisiae deletion strains, locus YKR001C, strain vps1, hits give low values 0.817 | S. cerevisiae deletion strains, locus YLR027C, strain aat2, hits give low values 0.921 | S. cerevisiae deletion strains, locus YLR221C, strain rsa3, hits give low values 0.806 | S. cerevisiae deletion strains, locus YLR258W, strain gsy2, hits give low values 0.906 | S. cerevisiae deletion strains, locus YLR262C, strain YPT6 (second series), hits give low values 0.823 | S. cerevisiae deletion strains, locus YLR320W, strain mms22, hits give low values 0.823 | S. cerevisiae deletion strains, locus YLR371W, strain rom2, hits give low values 0.874 | S. cerevisiae deletion strains, locus YLR418C, strain cdc73, hits give low values 0.684 | S. cerevisiae deletion strains, locus YML032C, strain rad52, hits give low values 0.88 | S. cerevisiae deletion strains, locus YML120C, strain ndi1, hits give low values 0.899 | S. cerevisiae deletion strains, locus YMR205C, strain PFK2, hits give low values 0.826 | S. cerevisiae deletion strains, locus YNL071W, strain lat1, hits give low values 0.762 | S. cerevisiae deletion strains, locus YNL233W, strain BNI4, hits give low values 0.845 | S. cerevisiae deletion strains, locus YNL298W, strain CLA4, hits give low values 0.824 | S. cerevisiae deletion strains, locus YNL307C, strain MCK1, hits give low values 0.56 | S. cerevisiae deletion strains, locus YNR052C, strain pop2, hits give low values 0.898 | S. cerevisiae deletion strains, locus YOL147C, strain pex11, hits give low values 0.917 | S. cerevisiae deletion strains, locus YOR061W, strain CKA2, hits give low values 0.672 | S. cerevisiae deletion strains, locus YOR083W, strain WHI5, hits give low values 0.873 | S. cerevisiae deletion strains, locus YOR184W, strain ser1, hits give low values 0.446 | S. cerevisiae deletion strains, locus YOR270C, strain vph1, hits give low values 0.699 | S. cerevisiae deletion strains, locus YPL051W, strain arl3, hits give low values 0.88 | S. cerevisiae deletion strains, locus YPL078C, strain atp4, hits give low values 0.882 | S. cerevisiae deletion strains, locus YPR163C, strain tif3, hits give low values 0.898 | S. cerevisiae deletion strains, locus YPR167C, strain met16, hits give low values 0.905 | S. cerevisiae deletion strains, strain wtn01, hits give low values 0.866 | S. cerevisiae strains, strain wild type, hits give low values 0.796
inactive: S. cerevisiae deletion strains, locus YJL168C, strain set2, hits give low values 0.992 | S. cerevisiae deletion strains, locus YJL187C, strain SWE1 (second series), hits give low values 0.967 | S. cerevisiae deletion strains, locus YJL187C, strain SWE1, hits give low values 0.961 | S. cerevisiae deletion strains, locus YKL068W, hits give low values 1.01 | S. cerevisiae deletion strains, locus YKL085W, strain MDH1 (second series), hits give low values 0.943 | S. cerevisiae deletion strains, locus YKL085W, strain MDH1, hits give low values 0.943 | S. cerevisiae deletion strains, locus YKL160W, strain elf1, hits give low values 0.923 | S. cerevisiae deletion strains, locus YKR026C, strain gcn3, hits give low values 0.974 | S. cerevisiae deletion strains, locus YKR091W, strain srl3, hits give low values 0.975 | S. cerevisiae deletion strains, locus YLL001W, strain dnm1, hits give low values 0.908 | S. cerevisiae deletion strains, locus YLL026W, hits give low values 0.968 | S. cerevisiae deletion strains, locus YLL041C, strain sdh2, hits give low values 0.973 | S. cerevisiae deletion strains, locus YLR039C, strain RIC1, hits give low values 1.13 | S. cerevisiae deletion strains, locus YLR058C, strain SHM2, hits give low values 0.947 | S. cerevisiae deletion strains, locus YLR102C, strain apc9, hits give low values 0.978 | S. cerevisiae deletion strains, locus YLR268W, strain sec22, hits give low values 0.975 | S. cerevisiae deletion strains, locus YLR342W, strain FKS1 (second series), hits give low values 0.824 | S. cerevisiae deletion strains, locus YLR342W, strain FKS1, hits give low values 0.932 | S. cerevisiae deletion strains, locus YLR357W, strain rsc2, hits give low values 1.02 | S. cerevisiae deletion strains, locus YLR370C, strain arc18, hits give low values 0.975 | S. cerevisiae deletion strains, locus YLR384C, strain iki3, hits give low values 0.97 | S. cerevisiae deletion strains, locus YML016C, strain PPZ1, hits give low values 1.01 | S. cerevisiae deletion strains, locus YML124C, strain tub3, hits give low values 0.997 | S. cerevisiae deletion strains, locus YMR058W, strain fet3, hits give low values 0.953 | S. cerevisiae deletion strains, locus YMR078C, strain ctf18, hits give low values 0.981 | S. cerevisiae deletion strains, locus YMR125W, strain sto1, hits give low values 0.942 | S. cerevisiae deletion strains, locus YMR129W, hits give low values 0.978 | S. cerevisiae deletion strains, locus YMR223W, strain ubp8, hits give low values 0.928 | S. cerevisiae deletion strains, locus YMR231W, strain pep5, hits give low values 0.966 | S. cerevisiae deletion strains, locus YMR307W, strain GAS1, hits give low values 0.869 | S. cerevisiae deletion strains, locus YNL067W, strain RPL9B, hits give low values 0.995 | S. cerevisiae deletion strains, locus YNL209W, strain ssb2, hits give low values 0.965 | S. cerevisiae deletion strains, locus YNL248C, strain rpa49, hits give low values 0.99 | S. cerevisiae deletion strains, locus YNL250W, strain rad50, hits give low values 1.01 | S. cerevisiae deletion strains, locus YNL271C, strain bni1, hits give low values 0.947 | S. cerevisiae deletion strains, locus YNL322C, strain KRE1 (second series), hits give low values 0.973 | S. cerevisiae deletion strains, locus YNR049C, strain mso1, hits give low values 0.969 | S. cerevisiae deletion strains, locus YOL012C, strain htz1 1.44 | S. cerevisiae deletion strains, locus YOR001W, strain rrp6, hits give low values 0.943 | S. cerevisiae deletion strains, locus YOR069W, strain VPS5, hits give low values 0.989 | S. cerevisiae deletion strains, locus YOR070C, strain gyp1, hits give low values 0.935 | S. cerevisiae deletion strains, locus YOR080W, strain dia2, hits give low values 0.978 | S. cerevisiae deletion strains, locus YOR106W, strain vam3, hits give low values 0.875 | S. cerevisiae deletion strains, locus YOR136W, strain idh2, hits give low values 0.973 | S. cerevisiae deletion strains, locus YOR144C, strain elg1, hits give low values 0.944 | S. cerevisiae deletion strains, locus YOR265W, strain rbl2, hits give low values 0.937 | S. cerevisiae deletion strains, locus YOR290C, strain snf2, hits give low values 0.917 | S. cerevisiae deletion strains, locus YOR316C, strain cot1, hits give low values 0.984 | S. cerevisiae deletion strains, locus YPL106C, strain sse1, hits give low values 1.06 | S. cerevisiae deletion strains, locus YPL240C, strain hsp82, hits give low values 0.958 | S. cerevisiae deletion strains, locus YPL241C, strain CIN2, hits give low values 1 | S. cerevisiae deletion strains, locus YPR119W, strain clb2, hits give low values 0.982 | S. cerevisiae deletion strains, locus YPR141C, strain kar3, hits give low values 1.01
